Experimental data as given in ChEMBL document CHEMBL3988442, “University of Dundee, Small-Polar-MMV Screening Library” (2021).
For some of these results: Measured potencies and affinities stand elsewhere.

What was measured:
Parameters in all cases: scale not given: direction of the effect not stated beside the values
[1] = molecular target: Protein translocase subunit SecA (Escherichia coli (strain K12)) (UniProt P10408); experiment: Assay to Identify E. coli SecA ATPase Inhibitors; type: functional; conditions: 30 µM
[2] = molecular target: T1, Ubiquitin-activating enzyme e1, putative (Leishmania donovani (strain BPK282A1)) (UniProt E9BSI1); experiment: Leishmania donovani Ubiquitin Activating Enzyme (LdE1); type: functional; conditions: 30 µM
T1 sequence (whole entry): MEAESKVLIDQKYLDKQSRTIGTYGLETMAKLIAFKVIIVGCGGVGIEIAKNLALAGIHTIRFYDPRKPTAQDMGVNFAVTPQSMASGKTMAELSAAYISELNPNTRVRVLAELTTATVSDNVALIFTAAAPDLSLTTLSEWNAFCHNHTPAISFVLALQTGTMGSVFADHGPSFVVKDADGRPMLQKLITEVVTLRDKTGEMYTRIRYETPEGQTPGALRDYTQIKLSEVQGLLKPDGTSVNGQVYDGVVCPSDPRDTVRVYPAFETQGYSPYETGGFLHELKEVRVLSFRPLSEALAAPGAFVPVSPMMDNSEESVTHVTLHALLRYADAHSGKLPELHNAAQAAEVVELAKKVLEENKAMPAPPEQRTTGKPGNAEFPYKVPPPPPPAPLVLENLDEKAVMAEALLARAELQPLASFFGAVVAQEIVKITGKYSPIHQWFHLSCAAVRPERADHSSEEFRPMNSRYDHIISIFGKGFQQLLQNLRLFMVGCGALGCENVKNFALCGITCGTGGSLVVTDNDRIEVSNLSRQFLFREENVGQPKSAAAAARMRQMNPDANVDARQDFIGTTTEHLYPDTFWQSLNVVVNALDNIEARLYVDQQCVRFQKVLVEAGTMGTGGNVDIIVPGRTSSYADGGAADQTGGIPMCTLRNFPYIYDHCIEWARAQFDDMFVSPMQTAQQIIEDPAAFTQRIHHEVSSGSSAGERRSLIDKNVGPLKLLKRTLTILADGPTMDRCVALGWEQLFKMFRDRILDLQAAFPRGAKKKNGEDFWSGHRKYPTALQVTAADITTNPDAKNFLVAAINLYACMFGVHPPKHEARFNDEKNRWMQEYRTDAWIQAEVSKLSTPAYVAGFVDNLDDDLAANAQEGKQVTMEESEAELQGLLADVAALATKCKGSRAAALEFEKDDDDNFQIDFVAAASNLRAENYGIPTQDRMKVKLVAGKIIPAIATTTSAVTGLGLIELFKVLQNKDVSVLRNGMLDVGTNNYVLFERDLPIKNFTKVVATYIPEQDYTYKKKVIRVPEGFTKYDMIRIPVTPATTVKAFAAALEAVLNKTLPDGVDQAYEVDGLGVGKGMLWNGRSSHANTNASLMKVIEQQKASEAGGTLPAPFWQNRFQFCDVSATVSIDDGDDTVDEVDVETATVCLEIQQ

[3] = molecular target: AMP-activated protein kinase, AMPK (Homo sapiens) (UniProt P54646+O43741+P54619+Q9UGJ0+Q9Y478+Q13131+Q9UGI9); experiment: AMP-dependent Kinase enzyme assay. An in vitro enzyme assay that detects ADP turnover that is directly proportional to AMPK activity. This uses naive AMPK that is activated during the assay with MK-8722; type: functional; conditions: 30 µM
[4] = molecular target: Sialic acid-binding Ig-like lectin 9 (Homo sapiens) (UniProt Q9Y336); experiment: Hs-Siglec9 ALPHAscreen SOP 20170721; conditions: 10 µM
[5] = tested on: Trypanosoma cruzi; experiment: Trypanosoma cruzi phosphomannomutase and mannose-1-phosphate guanylyltransferase assay; type: functional; conditions: 10 µM
[6] = molecular target: T2, Arginase-2, mitochondrial (Homo sapiens) (UniProt P78540); experiment: in vitro enzyme assay to detect the production of urea directly proportional to the activity of Arginase II; type: functional; conditions: 33.3 µM; further: in the data most compounds retested in dose-response had high values
T2 sequence (whole entry): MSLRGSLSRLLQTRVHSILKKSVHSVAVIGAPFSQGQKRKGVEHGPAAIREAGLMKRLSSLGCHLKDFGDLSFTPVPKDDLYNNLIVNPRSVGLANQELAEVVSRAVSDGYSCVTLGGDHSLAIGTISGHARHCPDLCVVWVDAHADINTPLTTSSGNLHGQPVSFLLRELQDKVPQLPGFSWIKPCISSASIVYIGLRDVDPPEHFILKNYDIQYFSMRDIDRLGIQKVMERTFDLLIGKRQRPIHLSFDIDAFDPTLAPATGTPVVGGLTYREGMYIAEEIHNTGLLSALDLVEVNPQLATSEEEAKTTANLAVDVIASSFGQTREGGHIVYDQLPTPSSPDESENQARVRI

[7] = molecular target: T3, Proteasome subunit beta (Trypanosoma cruzi) (UniProt O96673); experiment: Trypanosoma cruzi proteasome chymotrypsin-like activity (TcProtChymo) assay.; further: in the data most compounds retested in dose-response had high values; type: functional; conditions: 9.37 µM
T3 sequence (whole entry): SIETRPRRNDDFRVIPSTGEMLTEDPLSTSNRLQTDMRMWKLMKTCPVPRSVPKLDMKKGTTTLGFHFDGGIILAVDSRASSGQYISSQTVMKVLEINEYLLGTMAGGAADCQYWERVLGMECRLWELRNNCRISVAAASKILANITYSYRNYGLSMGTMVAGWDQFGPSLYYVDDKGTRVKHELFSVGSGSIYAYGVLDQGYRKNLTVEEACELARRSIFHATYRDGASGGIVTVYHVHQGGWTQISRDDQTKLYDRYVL

[8] = organism: Homo sapiens; experiment: To identify inhibition of the IFN signalling (Jak-Stat) pathway via expression of an eGFP reporter gene under the control of an IFN-stimulated response element (ISRE) containing MxA promoter.; type: functional; conditions: 30 µM
[9] = molecular target: T4, Tyrosyl-tRNA synthetase, putative (Trypanosoma cruzi (strain CL Brener)) (UniProt Q4DSP6); experiment: Trypanosoma cruzi tyrosyl tRNA synthetase (TcYRS) _High Tyrosine SOP; type: functional; conditions: 30 µM; further: in the data most compounds retested in dose-response had high values
T4 sequence (whole entry): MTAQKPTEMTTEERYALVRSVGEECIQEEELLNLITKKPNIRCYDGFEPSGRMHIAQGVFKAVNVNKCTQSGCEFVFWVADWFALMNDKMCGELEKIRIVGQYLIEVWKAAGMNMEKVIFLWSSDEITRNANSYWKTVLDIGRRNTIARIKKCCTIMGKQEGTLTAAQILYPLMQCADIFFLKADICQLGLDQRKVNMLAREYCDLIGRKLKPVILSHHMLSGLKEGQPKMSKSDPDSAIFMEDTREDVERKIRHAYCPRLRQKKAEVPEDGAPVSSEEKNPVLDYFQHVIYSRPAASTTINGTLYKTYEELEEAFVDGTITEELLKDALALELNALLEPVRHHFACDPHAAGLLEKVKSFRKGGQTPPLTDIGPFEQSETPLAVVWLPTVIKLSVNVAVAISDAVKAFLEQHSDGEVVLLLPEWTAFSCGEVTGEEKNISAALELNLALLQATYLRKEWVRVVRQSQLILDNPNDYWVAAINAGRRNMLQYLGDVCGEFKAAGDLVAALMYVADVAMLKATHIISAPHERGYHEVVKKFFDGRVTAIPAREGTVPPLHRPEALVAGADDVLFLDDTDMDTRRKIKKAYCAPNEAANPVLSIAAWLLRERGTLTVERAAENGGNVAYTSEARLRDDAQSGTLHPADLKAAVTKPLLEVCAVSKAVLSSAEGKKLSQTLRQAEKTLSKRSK

[10] = molecular target: T4, Tyrosyl-tRNA synthetase, putative (Trypanosoma cruzi (strain CL Brener)); experiment: Trypanosoma cruzi tyrosyl tRNA synthetase (TcYRS) SOP; type: functional; conditions: 30 µM
[11] = molecular target: Chromo domain-containing protein 1 (Saccharomyces cerevisiae (strain ATCC 204508 / S288c) (Baker's yeast)) (UniProt P32657); experiment: ScCHD-1 Enzyme Inhibition Assay; type: functional; conditions: 30 µM; further: in the data most compounds retested in dose-response had high values
Chain of Chromo domain-containing protein 1 (Saccharomyces cerevisiae (strain ATCC 204508 / S288c) (Baker's yeast)) (P32657 whole entry, the tested form may be a part): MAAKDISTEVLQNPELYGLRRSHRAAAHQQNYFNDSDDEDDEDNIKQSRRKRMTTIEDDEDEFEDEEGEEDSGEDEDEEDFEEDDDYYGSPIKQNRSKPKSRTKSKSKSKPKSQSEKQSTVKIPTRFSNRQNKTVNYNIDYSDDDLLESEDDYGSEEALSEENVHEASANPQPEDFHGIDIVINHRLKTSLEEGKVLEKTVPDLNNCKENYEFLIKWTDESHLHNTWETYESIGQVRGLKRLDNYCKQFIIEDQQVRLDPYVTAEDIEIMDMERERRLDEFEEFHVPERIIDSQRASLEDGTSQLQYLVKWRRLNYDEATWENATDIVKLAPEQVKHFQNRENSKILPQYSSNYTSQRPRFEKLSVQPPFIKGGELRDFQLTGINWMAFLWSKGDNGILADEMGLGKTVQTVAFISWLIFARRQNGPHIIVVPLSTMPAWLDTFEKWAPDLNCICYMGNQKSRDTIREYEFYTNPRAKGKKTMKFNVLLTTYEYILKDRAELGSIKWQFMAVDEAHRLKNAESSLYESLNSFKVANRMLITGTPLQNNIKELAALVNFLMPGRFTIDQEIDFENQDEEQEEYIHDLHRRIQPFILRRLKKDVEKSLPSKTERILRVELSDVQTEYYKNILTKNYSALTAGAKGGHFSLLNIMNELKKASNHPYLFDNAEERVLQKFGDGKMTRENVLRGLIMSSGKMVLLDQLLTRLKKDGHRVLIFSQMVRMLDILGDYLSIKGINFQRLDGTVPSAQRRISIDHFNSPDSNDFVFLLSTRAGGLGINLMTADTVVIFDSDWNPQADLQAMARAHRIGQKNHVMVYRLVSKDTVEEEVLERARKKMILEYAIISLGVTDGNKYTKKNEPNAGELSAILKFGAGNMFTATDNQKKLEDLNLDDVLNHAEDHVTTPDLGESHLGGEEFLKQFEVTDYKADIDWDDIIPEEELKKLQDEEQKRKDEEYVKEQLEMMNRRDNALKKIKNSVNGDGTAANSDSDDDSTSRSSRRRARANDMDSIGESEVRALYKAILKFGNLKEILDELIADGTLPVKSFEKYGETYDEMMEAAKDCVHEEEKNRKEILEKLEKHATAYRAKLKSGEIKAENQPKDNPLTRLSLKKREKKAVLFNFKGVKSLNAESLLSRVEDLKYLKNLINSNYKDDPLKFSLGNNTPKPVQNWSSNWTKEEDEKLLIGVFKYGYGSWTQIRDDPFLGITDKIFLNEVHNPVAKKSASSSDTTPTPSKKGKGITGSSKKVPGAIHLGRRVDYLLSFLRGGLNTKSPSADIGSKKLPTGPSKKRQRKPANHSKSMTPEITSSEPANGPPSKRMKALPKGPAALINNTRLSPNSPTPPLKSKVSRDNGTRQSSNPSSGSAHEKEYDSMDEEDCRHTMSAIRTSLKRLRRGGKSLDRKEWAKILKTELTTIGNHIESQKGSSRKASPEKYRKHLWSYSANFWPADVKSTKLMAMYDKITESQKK

Chain of Protein translocase subunit SecA (Escherichia coli (strain K12)) (P10408 whole entry): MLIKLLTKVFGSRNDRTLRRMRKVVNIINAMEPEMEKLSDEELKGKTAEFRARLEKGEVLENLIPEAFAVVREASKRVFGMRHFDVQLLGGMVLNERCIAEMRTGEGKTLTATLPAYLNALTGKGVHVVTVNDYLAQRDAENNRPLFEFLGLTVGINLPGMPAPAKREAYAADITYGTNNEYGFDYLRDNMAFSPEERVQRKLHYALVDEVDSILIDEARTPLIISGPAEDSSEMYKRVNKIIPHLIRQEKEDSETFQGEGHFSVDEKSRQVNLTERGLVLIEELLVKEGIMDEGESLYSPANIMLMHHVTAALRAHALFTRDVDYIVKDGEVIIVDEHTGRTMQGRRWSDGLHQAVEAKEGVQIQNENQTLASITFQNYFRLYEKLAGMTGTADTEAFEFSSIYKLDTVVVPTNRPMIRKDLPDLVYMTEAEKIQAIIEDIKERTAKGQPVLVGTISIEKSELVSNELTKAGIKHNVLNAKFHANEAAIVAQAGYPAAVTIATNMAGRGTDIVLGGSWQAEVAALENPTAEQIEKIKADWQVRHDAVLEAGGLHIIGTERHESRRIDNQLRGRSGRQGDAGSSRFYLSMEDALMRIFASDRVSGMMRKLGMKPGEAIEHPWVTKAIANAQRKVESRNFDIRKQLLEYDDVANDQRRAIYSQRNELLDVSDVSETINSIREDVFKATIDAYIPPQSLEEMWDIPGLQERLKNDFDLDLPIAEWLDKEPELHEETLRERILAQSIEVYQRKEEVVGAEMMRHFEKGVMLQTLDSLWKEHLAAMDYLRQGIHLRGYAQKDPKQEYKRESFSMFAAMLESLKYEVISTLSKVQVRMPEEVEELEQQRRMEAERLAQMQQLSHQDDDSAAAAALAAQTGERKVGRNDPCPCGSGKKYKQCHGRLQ
Chain of Sialic acid-binding Ig-like lectin 9 (Homo sapiens) (Q9Y336 whole entry): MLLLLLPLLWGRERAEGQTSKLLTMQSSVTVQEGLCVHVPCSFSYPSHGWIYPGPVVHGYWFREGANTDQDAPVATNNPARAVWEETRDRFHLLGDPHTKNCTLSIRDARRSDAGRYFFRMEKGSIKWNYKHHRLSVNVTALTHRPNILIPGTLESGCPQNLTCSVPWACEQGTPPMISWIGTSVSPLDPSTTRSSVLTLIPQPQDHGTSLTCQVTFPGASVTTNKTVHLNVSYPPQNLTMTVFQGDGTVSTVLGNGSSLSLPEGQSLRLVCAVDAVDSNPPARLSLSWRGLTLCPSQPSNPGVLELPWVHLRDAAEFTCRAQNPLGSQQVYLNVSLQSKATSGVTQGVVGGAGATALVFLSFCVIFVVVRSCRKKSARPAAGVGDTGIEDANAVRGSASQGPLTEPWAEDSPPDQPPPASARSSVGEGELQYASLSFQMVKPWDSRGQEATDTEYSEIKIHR

Compound | Percent Effect [1] [%] | Percent Effect [2] [%] | Percent Effect [3] [%] | Percent Effect [4] [%] | Percent Effect [5] [%] | Percent Effect [6] [%] | Percent Effect [7] [%] | Percent Effect [8] [%] | Percent Effect [9] [%] | Percent Effect [10] [%] | Percent Effect [11] [%]
COCCNC(=O)c1cc2c(s1)CCN2C(=O)c1ccccc1 | -6.01 | 10.7 | -16.6 | 4.96 | 1.35 | -53.9 | 9.74 | -0.33 | 6.25 | 15 | 6.46
O=C(NCCCO)Nc1cccc(Cl)c1F | -3.09 | 12.5 | -6.85 | 11.1 | 4.96 | 11 | 8.25 | -2.91 | 3.16 | 5.13 | -4.47
Cc1nn(CCn2ccnc2-c2cc3n(n2)CCCNC3)c(C)c1Cl | -4.62 | 21.3 | -6.15 | 20.4 | 5.75 | 6.25 | 16.9 | 21.8 | 7.1 | 23.5 | -7.41
CN(C)C(=O)N1CCN(C(=O)C(c2ccccc2F)N(C)C)CC1 (stereo unspecified) | -3.25 | 9.72 | -8.74 | 14.1 | 6.71 | 7.06 | 14 | -4.8 | 4.21 | 7.69 | -9.49
COCc1nc2cc(NCc3ccncc3)ccc2o1 | 6.12 | 54 | -108 | -0.763 | -1.76 | 9.58 | 13.4 | -8.66 | 4.95 | -1.22 | 2.52
CC(C)(C)c1ncc2c(n1)CN(C(=O)c1ccc(-c3nc[nH]n3)cc1)C2 | -4.17 | 19.2 | -3.06 | 7.66 | 4.37 | 1.2 | 6.76 | -4.4 | 7.29 | 21 | -8.9
O=C(O)c1cc(NS(=O)(=O)c2cccc(Cl)c2F)ccc1Cl | -7.65 | 2.6 | 4.08 | 1.53 | -5.8 | -2.13 | 5.57 | 23.4 | -11.7 | -12.2 | -3.44
Cc1ccc(-c2cn[nH]c2C2CCCN(c3nccc(N)n3)C2)cc1 (stereo unspecified) | -2.69 | 20.8 | 46.7 | 15.4 | 5.15 | -1.77 | 25.6 | 37.1 | 7.37 | 20.5 | 3.03
Cc1ccc(-c2noc(CN3CCOC(Cn4cncn4)C3)n2)cc1 (stereo unspecified) | -4.95 | -5.41 | 0.576 | 2.63 | 2.14 | -2.03 | -1.79 | 8.27 | 2.97 | -1.22 | 5.54
Cc1nn(C)c(N(C)C)c1CNCC(O)COc1ccccc1 (stereo unspecified) | -3.8 | 5.48 | -12.3 | 0.598 | 4.11 | 2.27 | 17.4 | -13.8 | 5.38 | 17.5 | -1.71
Cc1nnc(NC(=O)NCc2cccnc2N(C)C)s1 | -3.62 | 13 | -1.32 | 4.98 | 5.24 | 4.27 | 11.2 | 4.88 | 6.8 | 21.9 | -9.15
